Test results from ChEMBL document CHEMBL1157539, “Thousands of chemical starting points for antimalarial lead identification” (Nature, 2010).

Tests used:
Assay type in all cases: functional
Plasmodium falciparum [1] = assay: GSK_TCMDC: Inhibition of Plasmodium falciparum 3D7 in whole red blood cells, using parasite LDH activity as an index of growth. Test compounds present at 2uM
Plasmodium falciparum [2] = assay: GSK_TCMDC: Inhibition of Plasmodium falciparum Dd2 in whole red blood cells, using parasite LDH activity as an index of growth. Test compounds present at 2uM
HepG2 = assay: GSK_TCMDC: Percent inhibition of human HepG2 cell line. Test compounds present at 10uM.

SMILES | Inhibition (Plasmodium falciparum [1]) | Inhibition (Plasmodium falciparum [2]) | Inhibition (HepG2)
CN(C)c1cccc2c1nc(-c1ccc3c(c1)CCO3)n2CCNCc1ccccc1.O=C(O)C(F)(F)F | 99% | 85% | 6%
O=[N+]([O-])c1cccc(NC(=S)N2CCCN(Cc3ccc(C(F)(F)F)cc3)CC2)c1 | 90% | 49% | 11%
CCCNC(=O)Nc1ccc(N(C)c2ccnc(NC3CC3)n2)cc1 | 100% | 88% | 28%
Cc1ccc(NC(=O)NC2CCN(c3ccnc4cc(Cl)ccc34)C2)cc1.O=C(O)C(F)(F)F (stereo not given) | 100% | 96% | 19%
COc1ccc2nccc([C@H](O)CN3CCC(NCc4cc(C)c5c(c4)OCCO5)CC3)c2n1.Cl | 96% | 35% | 12%
COC(=O)c1ccc(NC(=O)c2ccc(CCN3CCC(c4nc(COCC(F)(F)F)c(-c5ccc(F)cc5)o4)CC3)cc2)cc1 | 89% | 37% | 22%
O=C(/C=N/O)Nc1ccccc1[N+](=O)[O-] | 99% | 0% | 0%
CCC[C@@H]1CCN[C@H]([C@H](O)c2ccnc3ccc(OC)cc23)C1.Cl | 99% | 69% | 0%
c1ccc(-c2cc(NCCCn3ccnc3)nc(-c3cccnc3)n2)cc1 | 84% | 6% | 15%
O=C(Cc1ccc(-c2ccccc2)cc1)N[C@H]1CCN(Cc2ccc(OCCCN3CCCCC3)cc2)C1 | 99% | 27% | 36%
COc1cccc2c(NCc3ccccc3)nc(NCCCN3CCCCC3C)nc12 (stereo not given) | 90% | 2% | 20%
CCCCN(CCCC)CCNC(=O)c1cc(OC(F)(F)F)ccc1O | 93% | 90% | 8%
COc1ccc(-c2cn3c(C(=O)Nc4ccccc4Cl)c(-c4ccccc4)c4c3n2CCCC4)cc1 | 100% | 1% | 7%
OC(c1ccc(Cl)cc1)(c1ccc(Cl)cc1)C(c1ccc(Cl)cc1)n1ccnc1 (stereo not given) | 100% | 100% | 15%
Fc1ccc(C=NN=c2cc[nH]c3ccc(C(F)(F)F)cc23)cc1 | 90% | 6% | 22%
CCN(CC)CCN(Cc1ccc(-c2ccc(C(F)(F)F)cc2)cc1)C(=O)Cn1c(SCc2ccc(F)cc2)nc(=O)c2sccc21.O=C(O)C(O)C(O)C(=O)O | 100% | 65% | 51%
COc1ccc(CNC2Cc3ccccc3C2)cc1-c1ccc(S(=O)(=O)NCCN2CCCC2)s1.O=C(O)C(F)(F)F | 100% | 100% | 89%
O=C(/C=C/c1ccc(Cl)c(Cl)c1)NCCCCCN1CCC(NC(=O)NCCc2ccccc2)CC1 | 100% | 7% | 23%
C[C@H]1CN(Cc2cccc(-c3cc(CNC(=O)c4cccc(C(=O)c5ccc(Cl)c(Cl)c5)c4)ccc3F)c2)CCN1 | 85% | 42% | 40%
CC(C)CCN(Cc1cncn1Cc1ccccc1F)C(=O)c1cncc(-c2ccccc2)c1 | 96% | 3% | 1%

SMILES | Inhibition (Plasmodium falciparum [1]) | Inhibition (Plasmodium falciparum [2]) | Inhibition (HepG2)
COc1ccc(-n2cc(CNCCCn3ccnc3)c(-c3cccc(F)c3)n2)cc1 | 98% | 17% | 21%
COc1ccc(-c2cccc(NC(=O)c3ccc(Cl)cc3)c2)cc1CN1CCCN(C)CC1.O=C(O)C(F)(F)F | 100% | 95% | 29%
CC(C)c1ccc(OCC(O)CN(CCN2CCOCC2)C(=O)Nc2ccc(Br)cc2)cc1.O=C(O)C(F)(F)F (stereo not given) | 98% | 44% | 6%
COc1ccc(CNC2CCN(C)CC2)cc1-c1ccc(S(=O)(=O)NCc2ccccc2)c(C)c1.O=C(O)C(F)(F)F | 100% | 98% | 81%
Cl.Nc1ncc(-c2ccccc2)cc1-c1nc2cc(Cl)c(F)cc2[nH]1 | 100% | 91% | 37%
CCNc1cc(C(=O)N[C@@H](Cc2ccccc2)[C@H](O)CNC2CCCCC2)cc(N2CCCCS2(=O)=O)c1 | 99% | 98% | 11%
O=C(/C=C/c1ccc(Cl)c(Cl)c1)NCCCCCN1CCC(NS(=O)(=O)c2cc(Cl)cc(Cl)c2)CC1 | 83% | 5% | 7%
COc1ccccc1CCNC(=O)c1cc(Br)cc(N2CCN(c3ccncc3)CC2)c1.O=C(O)C(F)(F)F | 84% | 32% | 38%
Nc1cccc(CNCc2ccc(-c3cccc(-c4nc5cc(C(F)(F)F)ccc5[nH]4)c3)cc2)c1.O=C(O)C(F)(F)F | 100% | 100% | 60%
COc1ccc(-c2nc3cc4ccccc4nc3[nH]2)c(OCC(O)CNC(C)C)c1.Cl (stereo not given) | 98% | 96% | 19%
O=C(Nc1cccc(C(F)(F)F)c1)NC1CCN(c2ccnc3ccccc23)CC1.O=C(O)C(F)(F)F | 100% | 43% | 23%
Fc1cc(Cl)ccc1Nc1ccnc2cc(-c3ccc(CN4CCOCC4)o3)ccc12 | 99% | 98% | 33%
O=C(Nc1ccc(Oc2ccccc2)cc1)N[C@@H](Cc1ccc(O)cc1)C(=O)NC1CCN(Cc2ccc(O)c([N+](=O)[O-])c2)C1 (stereo not given in full) | 100% | 0% | 0%
COc1ccc2c(c1)CC(C)(C)NC2CCCCCCCCC1NC(C)(C)Cc2cc(OC)ccc21.O=C(O)C(=O)O (stereo not given) | 98% | 62% | 42%
CN1CCN(c2cc(-c3cccnc3)nc(-c3ccncc3)n2)CC1 | 100% | 89% | 11%
CC(C)c1ccc2[nH]c(C(=O)NC3CCC(N4CCCc5ccc(C#N)cc5C4)CC3)cc2c1 (stereo not given) | 91% | 27% | 48%
COc1ccc(CCn2c(C3CCCCC3)nc3oc4ccccc4c(=O)c3c2=O)cc1 | 91% | 66% | 12%
CCCN(Cc1nnc(-c2cccs2)o1)C(=O)C1COc2ccccc2O1 (stereo not given) | 87% | 49% | 1%
COc1ccc(C(=O)C2CC2CN(C)CCC(O)c2ccc(Cl)c(Cl)c2)cc1 (stereo not given) | 94% | 86% | 24%
CN(C)c1ccc2c(c1)Sc1cc(N(C)C)ccc1N2C(=O)c1cccc(C(=O)O)c1 | 99% | 73% | 8%

SMILES | Inhibition (Plasmodium falciparum [1]) | Inhibition (Plasmodium falciparum [2]) | Inhibition (HepG2)
O=C(O)C(F)(F)F.c1ccc(CN2CCC(NCc3ccccc3-c3cccc(CNCc4ccc5c(c4)OCO5)c3)CC2)cc1 | 100% | 69% | 37%
CCOc1ccc2c(=NN=Cc3c4ccccc4cc4ccccc34)cc(C)[nH]c2c1 | 90% | 94% | 0%
Cl.N#CCc1ccc(Nc2nccc(Nc3ccc(Oc4ccccc4)cc3)n2)cc1 | 98% | 47% | 0%
Cc1cccc2nc(-c3cccc(-c4cccc(C(=O)NCCc5cn(C)cn5)c4)c3)[nH]c12 | 100% | 78% | 12%
Cc1sc(CNCCCNc2cc(=O)c3ccccc3[nH]2)cc1Br | 100% | 83% | 12%
CC(C)(C)Oc1ccc(CC2NC3(C(=O)N(Cc4ccc(C(C)(C)C)cc4)c4ccccc43)C3C(=O)N(c4ccc(Br)cc4)C(=O)C23)cc1 (stereo not given) | 94% | 94% | 24%
CCCCCC(C)NC[C@@H](O)[C@H](Cc1ccccc1)NC(=O)c1cc(NCC)cc(N2CCCCS2(=O)=O)c1.Cl (stereo not given in full) | 98% | 79% | 3%
NC(=O)NC(=O)C=Cc1ccco1 | 97% | 0% | 32%
Cc1cc(NC(=O)c2ccsc2)ccc1OC1CCN(Cc2ccc(F)cc2)CC1.O=C(O)C(F)(F)F | 83% | 47% | 9%
CCOc1c(CNCCCNc2cc(O)c3ccccc3n2)cc(Br)cc1OC | 80% | 18% | 10%
CCCNCc1ccc(-c2ccc(CN(CCOC)C(=O)c3cscn3)cc2)nc1.O=C(O)C(F)(F)F | 99% | 16% | 13%
O=C(Cn1c(CCc2cccc(F)c2F)cc(=O)c2cccnc21)N(CCN1CCCC1)Cc1ccc(-c2ccc(C(F)(F)F)cc2)cc1.O=C(O)C(O)C(O)C(=O)O | 99% | 64% | 48%
Cc1cc(N(C)C)nc(Nc2ccc(NC(=O)c3cccc(F)c3)cc2)n1 | 100% | 62% | 0%
CCc1sc(N2CCN(C)CC2)nc1C(=O)NCCc1ccc(Cl)c(Cl)c1.O=C(O)C(F)(F)F | 92% | 49% | 5%
CCOC(=O)c1c(NC(=O)c2ccccc2)sc2c(O)c(CN(CC)CC)ccc12.Cl | 100% | 100% | 9%
CNC(=O)NC1=NC(C)(C)N(OCc2ccc(Cl)c(Cl)c2)C(NC(=O)NC)=N1 | 99% | 0% | 1%
COc1cc2nc(NCCn3nc(C)cc3C)nc(NCCc3ccccc3)c2cc1OC | 100% | 100% | 28%
CC(C)(CN)c1nc(-c2ccc(Br)c(O)c2)c(-c2ccncc2)[nH]1.Cl | 96% | 97% | 31%
Cc1cccc2nc(-c3ccc(-c4ccc(CNCCCN5CCCC5=O)cc4)cc3)[nH]c12.O=C(O)C(F)(F)F | 100% | 47% | 7%
Fc1ccc(-c2oc(C3CCN(CCc4ccc(-c5noc(=S)[nH]5)cc4)CC3)nc2COCC(F)(F)F)cc1 | 97% | 95% | 5%
